{"source": "paper PMC6792352", "about": "“Limited Chemical Structural Diversity Found to Modulate Thyroid Hormone Receptor in the Tox21 Chemical Library” (Environmental Health Perspectives, 2019)", "note": "Counter-ions that a name gives are not always drawn.", "data": [{"test_system": "thyroid hormone receptor (endogenous TRα and TRβ)", "set-up": "species or system GH3-TRE-Luc (rat pituitary); GH3-TRE-Luc luciferase reporter, antagonist mode against 1 nM T3, loss of signal, qHTS", "conditions": "read-out: Average AC50 (uM) GH3-TRE-Antag, antagonist mode, 1 nM T3, no GH3 cytotoxicity hit", "units": {"AC50": "µM"}, "values": [{"compound": "CC(C)(C)c1ccc(CCC=O)cc1", "note": "[3-(4-tert-Butylphenyl)propanal]", "AC50": 56.6}, {"compound": "CS(=O)(=O)Nc1ccc([N+](=O)[O-])cc1Oc1ccccc1", "note": "[Nimesulide]", "AC50": "> 20"}, {"compound": "NNc1nnc(Cc2ccncc2)c2ccccc12", "note": "[Picodralazine]", "AC50": 3.28}, {"compound": "O=Cc1ccc(Cl)c([N+](=O)[O-])c1", "note": "[4-Chloro-3-nitrobenzaldehyde]", "AC50": 68.3}, {"compound": "CCN(CC)C(=O)N[C@H]1C[C@@H]2c3cccc4[nH]cc(c34)C[C@H]2N(C)C1", "note": "[Terguride]", "AC50": 22.1}, {"compound": "C#C[C@]1(O)CC[C@H]2[C@@H]3CCC4=CC(=O)CC[C@]4(C)[C@H]3CC[C@@]21C", "note": "[Ethisterone]", "AC50": 7.79}, {"compound": "Cc1oc(C)c(C(=O)Nc2ccccc2)c1C", "note": "[Methfuroxam]", "AC50": 23.1}, {"compound": "CCCCCCCC/C=C/CCCCCCCC(=O)OCCO", "note": "[Polyoxyethylene monoleate]", "AC50": 81.3}, {"compound": "O=C1c2ccccc2C(=O)N1CCc1noc(-c2ccc(CN3CCCCCC3)s2)n1", "note": "[PharmaGSID_48172]", "AC50": 75.2}, {"compound": "CC(C)C[C@H](NC(=O)OCC1c2ccccc2-c2ccccc21)C(=O)O", "note": "[N-(9-Fluorenylmethoxycarbonyl)-L-leucine]", "AC50": "> 90"}, {"compound": "COC(=O)Nc1ccc(Cl)c(Cl)c1", "note": "[Swep]", "AC50": "> 90"}, {"compound": "C#C[C@]1(O)CC[C@H]2[C@@H]3CCc4cc(O)ccc4[C@H]3CC[C@@]21C", "note": "[17alpha-Ethinylestradiol]", "AC50": 16.2}, {"compound": "CCCCOC(=O)c1ccc(O)cc1", "note": "[Butylparaben]", "AC50": "> 50"}, {"compound": "COc1cc(CNC(=O)CCCC/C=C/C(C)C)ccc1O", "note": "[Capsaicin]", "AC50": 34.4}, {"compound": "CC1=CC[C@H](C(C)C)C=C1", "note": "[(R)-alpha-Phellandrene]", "AC50": 54.5}, {"compound": "CCC(C)c1cc(C(C)(C)C)c(O)c(C(C)(C)C)c1", "note": "(centres unmarked) [4-(Butan-2-yl)-2,6-di-tert-butylphenol]", "AC50": 23.6}, {"compound": "O=c1[nH]c(=O)n([C@H]2C[C@H](O)[C@@H](CO)O2)cc1C(F)(F)F", "note": "[Trifluridine]", "AC50": 23.4}, {"compound": "CC/C=C\\CCOC(=O)c1ccccc1", "note": "[(3Z)-Hex-3-en-1-yl benzoate]", "AC50": 73.9}, {"compound": "CCCCOC(=O)CC(CC(=O)OCCCC)(OC(C)=O)C(=O)OCCCC", "note": "[Acetyl tributyl citrate]", "AC50": 35.1}, {"compound": "CN(CCOc1ccc(CC2SC(=O)NC2=O)cc1)c1ccccn1", "note": "(centres unmarked) [Rosiglitazone maleate]", "AC50": 75.1}, {"compound": "C=CC[C@]1(O)CC[C@H]2[C@@H]3CCC4=CC(=O)CCC4=C3C=C[C@@]21C", "note": "[Altrenogest]", "AC50": 11.8}, {"compound": "C/C=C\\C/C=C/CCCCCCCCOC(C)=O", "note": "[(9E,12Z)-9,12-Tetradecadien-1-ol acetate]", "AC50": 68.2}, {"compound": "CCCOc1ccc(C(=O)OCCN(CC)CC)cc1N", "note": "[Proparacaine hydrochloride]", "AC50": "> 50"}, {"compound": "CCCC(=O)O[C@]1(C(=O)CCl)[C@@H](C)C[C@H]2[C@@H]3CCC4=CC(=O)C=C[C@]4(C)[C@@]3(F)C(=O)C[C@@]21C", "note": "[Clobetasone butyrate]", "AC50": 32.9}, {"compound": "OC[C@H](Cc1cccc(O)c1)[C@H](CO)Cc1cccc(O)c1", "note": "[(-)-Enterodiol]", "AC50": "> 90"}, {"compound": "CC(Cc1ccccc1)(NC(=O)CN)c1ccccc1", "note": "(centres unmarked) [Remacemide hydrochloride]", "AC50": 21.8}, {"compound": "CC(C)OC(=O)OCOP(=O)(CO[C@H](C)Cn1cnc2c(N)ncnc21)OCOC(=O)OC(C)C", "note": "[Tenofovir disoproxil fumarate]", "AC50": 24.9}, {"compound": "C/C=C(C)/C=C/C=C(C)C", "note": "[2,6-Dimethyl-2,4,6-octatriene]", "AC50": "> 90"}, {"compound": "CCN(CC)CCOCCOC(=O)C1(c2ccccc2)CCCC1", "note": "[Carbetapentane]", "AC50": 11}, {"compound": "Oc1ccccc1Cc1ccccc1O", "note": "[2,2'-Bisphenol F]", "AC50": "> 90"}, {"compound": "CO[C@@H]1[C@H](OC(=O)NC(=O)CCl)CC[C@]2(CO2)[C@H]1[C@@]1(C)O[C@@H]1CC=C(C)C", "note": "[o-(Chloroacetylcarbamoyl)fumagillol]", "AC50": 4.57}, {"compound": "CC(Oc1ccc(Oc2ncc(C(F)(F)F)cc2Cl)cc1)C(=O)O", "note": "(centres unmarked) [Haloxyfop]", "AC50": 58.9}, {"compound": "CNC(=S)NC", "note": "[N,N'-Dimethylthiourea]", "AC50": 72}, {"compound": "O=C(Nc1ccc(/C=C/c2ccc(NC(=O)c3cc(S(=O)(=O)O)c4cccnc4c3O)cc2S(=O)(=O)O)c(S(=O)(=O)O)c1)c1cc(S(=O)(=O)O)c2cccnc2c1O", "note": "[Ubistatin A]", "AC50": 27.4}, {"compound": "NC(=O)Nc1ccc(Cl)c(Cl)c1", "note": "[3,4-Dichlorophenylurea]", "AC50": 52.4}]}]}
